From PubChem BioAssay (Tox21)
Results filed as inconclusive are left out. Where a call stands in place of a potency, no number is given. Calls of active or inactive are those of the source. Calls come from the whole dose curve.

assay: qHTS assay to identify small molecule agonists of the endoplasmic reticulum stress response signaling pathway - cell viability counter screen (AID 1159517); details: ESRE-bla HeLa viability, CellTiter-Glo luminescence, 5 h; series mostly up to 61 µM; note: nearly all actives have a fitted effect of over 50% in size
Description: U.S. Tox21 Program National Center for Advancing Translational Sciences [NCATS] NIH Chemical Genomics Center [NCGC] U.S. Environmental Protection Agency [EPA] National Institutes of Environmental Health Sciences [NIEHS] National Toxicology Program [NTP] U.S. Food and Drug Administration [FDA] Tox21 Assay Overview: Endoplasmic Reticulum (ER) plays an important role in cellular signaling, protein folding/maturation, stress response, lipid biosynthesis, calcium storage and release etc. Under stress conditions, proteins in ER misfold or unfold, and leading to the expression of ER stress responsive genes. ER stress has been associated with a variety of pathophysiological conditions such as cancer, inflammation, neurodegenerative diseases, diabetes, ischemic heart disease etc. To identify the compounds that induce ER stress response, an ER stress reporter cell line, CellSensor ESRE-bla HeLa (Life Technologies, Carlsbad, CA) containing a beta-lactamase reporter gene under control of the Endoplasmic reticulum Stress Response Element (ESRE) was used to screen Tox21 10K compound library. The cytotoxicity of the Tox21 compound library against the ESRE-bla HeLa cell line was tested in parallel by measuring cell viability using the CellTiter-Glo assay in the same wells.
Tox21 Assay Protocol Summary: ESRE-bla HeLa cells were dispensed at 1,500 cells/6 uL of assay medium per well into black wall/clear-bottom 1536-well plates using a Multidrop Combi (ThermoFisher Scientific, Waltham, MA) dispenser. After the assay plates were incubated at 37 C and 5% CO2 for an overnight, 23 nL of compounds dissolved in DMSO, positive controls or DMSO only was transferred to the assay plate by a Pintool station (Kalypsys, San Diego, CA). The assay plates were incubated at 37 C and 5% CO2 for 5 hr. One uL of LiveBLAzer B/G FRET substrate (Life Technologies) was added using a FRD (Flying Reagent Dispenser, Aurora Discovery, San Diego, CA) and the plates were incubated at room temperature for 2 hr. Fluorescence intensity (405 nm excitation, 460 nm and 530 nm emissions) was measured using an Envision plate reader (PerkinElmer, Shelton, CT). For cytotoxicity, 4 ul/well of CellTiter-Glo reagent was added into the assay plates using an FRD. After 30 min incubation at room temperature, the luminescence intensity was measured using a ViewLux plate reader (PerkinElmer).
Potency is the fitted concentration of half-maximal effect.

Q: For `CCC(C)(C)OC`, which Potency is on record?
A: inactive

Q: With `O=C1c2ccccc2C(=O)C1(O)O` as the compound, how does the Potency read?
A: 49.2 µM (active)

Q: Which Potency does the source give for `O=C1CCCCCCCCCCOCCCCO1` here?
A: inactive

Q: Which Potency does the source give for `C[C@]12CC[C@@H]3c4ccc(O)cc4CC[C@H]3[C@@H]1CC[C@@H]2OC(=O)CCC1CCCC1` here?
A: inactive

Q: With `O=[N+]([O-])c1ccc(Nc2ccc(Nc3ccccc3)c(S(=O)(=O)O)c2)c([N+](=O)[O-])c1` as the compound, how does the Potency read?
A: inactive

Q: Which Potency does the source give for `Cc1cccc(N(C)C(=S)Oc2ccc3c(c2)CCC3)c1` here?
A: inactive

Q: For `C=C(C)CCCC(C)CCO` (stereo not given), which Potency is on record?
A: inactive

Q: For `Cc1cc2c(OCC(CNC(C)(C)C)OC(=O)c3ccccc3)cccc2[nH]1` (stereo not given), which Potency is on record?
A: inactive

Q: For `O=C1C(=O)c2ccccc2C(O)=C1C1CCC(c2ccc(Cl)cc2)CC1` (stereo not given), which Potency is on record?
A: inactive

Q: With `CCCCN(CCN(CCCC)C(=O)N1CCOCC1)C(=O)N1CCOCC1` as the compound, how does the Potency read?
A: inactive

Q: With `CS(=O)(=O)c1ccc(-c2cn3ccccc3n2)cc1` as the compound, how does the Potency read?
A: 23.9 µM (active)

Q: With `OCCOCC#CCOCCO` as the compound, how does the Potency read?
A: inactive

Q: For `NC1[C@H]2CN(c3nc4c(cc3F)c(=O)c(C(=O)O)cn4-c3ccc(F)cc3F)C[C@@H]12` (stereo not given in full), which Potency is on record?
A: inactive

Q: With `CC(C)=CCC/C(C)=C/CC/C(C)=C/CCC(=O)OC/C=C(\C)CCC=C(C)C` as the compound, how does the Potency read?
A: inactive

Q: Which Potency does the source give for `C=CC(C)(CCC=C(C)C)OC(=O)CC(C)C` (stereo not given) here?
A: inactive

Q: For `O=c1c(O)c(-c2ccc(O)cc2)oc2cc(O)cc(O)c12`, which Potency is on record?
A: inactive

Q: Which Potency does the source give for `CCCCCC[C@@H](O)C/C=C\CCCCCCCC(=O)OCC(O)CO` (stereo not given in full) here?
A: inactive

Q: Which Potency does the source give for `CN1CCCC(n2nc(Cc3ccc(Cl)cc3)c3ccccc3c2=O)CC1` (stereo not given) here?
A: inactive

Q: For `C[C@]1(Cn2ccnn2)[C@H](C(=O)O)N2C(=O)C[C@H]2S1(=O)=O`, which Potency is on record?
A: inactive

Q: Which Potency does the source give for `CC1(C)[C@@H](OC(=O)CCC(=O)O)CC[C@]2(C)[C@H]3C(=O)C=C4[C@@H]5C[C@@](C)(C(=O)O)CC[C@]5(C)CC[C@@]4(C)[C@]3(C)CC[C@@H]12` here?
A: inactive

Q: Which Potency does the source give for `CCOC(C)=O` here?
A: inactive

Q: For `CC(C)c1nc(CN(C)C(=O)N[C@H](C(=O)N[C@@H](Cc2ccccc2)C[C@H](O)[C@H](Cc2ccccc2)NC(=O)OCc2cncs2)C(C)C)cs1`, which Potency is on record?
A: 15.1 µM (active)

Q: With `C[C@H]1c2cccc(O)c2C(O)=C2C(=O)[C@]3(O)C(O)=C(C(N)=O)C(=O)[C@@H](N(C)C)[C@@H]3[C@@H](O)[C@@H]21` as the compound, how does the Potency read?
A: inactive

Q: With `O=C(CCc1ccc(O)cc1)c1c(O)cc(O)cc1O` as the compound, how does the Potency read?
A: inactive

Q: Which Potency does the source give for `CCOC(=O)c1ccc(C#Cc2ccc3c(c2)C(C)(C)CCS3)nc1` here?
A: inactive

Q: For `CC(=O)Nc1ccc(C)cc1C`, which Potency is on record?
A: inactive

Q: Which Potency does the source give for `CC1(C)[C@H](C(=O)O)N2C(=O)C[C@H]2S1(=O)=O` here?
A: inactive

Q: Which Potency does the source give for `CC1CC(C)C(=O)C1=O` (stereo not given) here?
A: inactive

Q: For `Cc1[nH]cnc1CN1CCc2c(c3ccccc3n2C)C1=O`, which Potency is on record?
A: inactive

Q: For `COC(=O)c1nc(Cl)c(Cl)nc1N`, which Potency is on record?
A: 21.3 µM (active)

Q: For `Clc1ccc(Nc2nnc(Cc3ccncc3)c3ccccc23)cc1`, which Potency is on record?
A: inactive

Q: Which Potency does the source give for `N#CCCN(CCO)CCO` here?
A: inactive

Q: With `CC(=O)[C@H]1[C@H](C#N)C[C@H]2[C@@H]3CC=C4C[C@@H](O)CC[C@]4(C)[C@H]3CC[C@@]21C` as the compound, how does the Potency read?
A: inactive

Q: With `CC(C)(c1ccccc1)c1ccccc1` as the compound, how does the Potency read?
A: inactive

Q: Which Potency does the source give for `CC(=O)OCCN(CCOC(C)=O)c1ccc(N=Nc2ccc([N+](=O)[O-])cc2C#N)cc1` here?
A: inactive

Q: With `COC(=O)C1=C(C)NC(C)=C(C(=O)O[C@@H]2CCCN(Cc3ccccc3)C2)[C@@H]1c1cccc([N+](=O)[O-])c1` as the compound, how does the Potency read?
A: inactive

Q: Which Potency does the source give for `CCC(=O)OC` here?
A: inactive

Q: With `CC(C)COCC(CN(Cc1ccccc1)c1ccccc1)N1CCCC1` (stereo not given) as the compound, how does the Potency read?
A: inactive

Q: With `CC(C)(C)CC(=O)OCC(=O)[C@@]1(O)CC[C@H]2[C@@H]3CCC4=CC(=O)C=C[C@]4(C)[C@H]3[C@@H](O)C[C@@]21C` as the compound, how does the Potency read?
A: inactive

Q: Which Potency does the source give for `Nc1ncnc2c1ncn2[C@H]1CC[C@@H](CO)O1` here?
A: inactive
